Results as given in PubChem BioAssay AID463173 (ICCB-Longwood Screening Facility, Harvard Medical School, 2010).
The campaign covered roughly 52,000 compounds. About 4,300 (8.3%) were called active. No stated cut-off is given here; in the data, active means survival mostly below about 52% (no sharp cut-off); inactive means mostly above about 56%. The list comes from a sample in which actives are over-represented; it also holds similar structures and randomly drawn compounds.

Tested on: DeltatarO mutant
Assay: growth inhibition of S. aureus wild type versus tarO mutant, primary screen, teichoic acid synthesis inhibitors, RN4220, OD600 (AID 463173)
Conditions: OD600, 18 h, stronger effect = lower value, screened at 18.75 µg/mL (by protocol)

SMILES | survival
COc1cc(NC(=O)Cn2cnc3sc(C)c(S(=O)(=O)N4CCC(C)CC4)c3c2=O)cc(OC)c1OC | 111% (inactive)
CC(NC(=O)c1ccc(Cn2c(=O)c3cccn3c3cccnc32)cc1)c1ccccc1 (stereo not given) | 101% (inactive)
COc1ccc(OC)c(NS(=O)(=O)c2ccc3c(c2)C(C)(C)C(=O)N3C)c1 | 48% (active)
CC1=C(c2ccc(C(C)C)cc2)S(=O)(=O)N=C1N1CCC(C(=O)NCc2ccc(C)o2)CC1 | 67% (inactive)
CCCn1c(COc2cccc(C)c2)nc2ccccc21 | 12% (active)
O=C(CCn1cnc2ccccc2c1=O)NCc1ccccc1Cl | 77% (inactive)
Cc1ccc(-c2onc(C)c2C)cc1S(=O)(=O)NC1CCCCC1 | 77% (inactive)
CCOC(=O)Cn1c(=O)n(CC2CCCO2)c2nc(-c3ccccc3)nc(C(N)=O)c21 (stereo not given) | 84% (inactive)
Cc1c(Cl)cccc1-n1ncc(C(=O)N2CCc3ccccc3C2)c1C1CCN(C(=O)OC(C)(C)C)CC1 | 85% (inactive)
Cc1ccc2c(CNCCc3ccccc3)c(C(=O)O)n(Cc3ccccc3C)c2c1 | 6% (active)
Cc1cc(NC(=O)COc2ccccc2)cc(-c2nc3ccccc3o2)c1O | 94% (inactive)
CC1CCN(CC(=O)N2CCCc3c2c(=O)oc2ccc(OCc4ccccc4)cc32)CC1 | 98% (inactive)
COc1ccc(CNC(=O)C2CCN(S(=O)(=O)c3ccc(C)cc3)CC2)cc1 | 56% (active)
O=C(NCCn1ccc2ccccc21)c1ccc(Cl)cc1 | 87% (inactive)
Cc1cccc2cc(CN(Cc3ccco3)C(=O)N3CCOCC3)c(Cl)nc12 | 85% (inactive)
COc1ccccc1/C=C/C(=O)N1CCC(C(N)=O)CC1 | 99% (inactive)
CCC(C)(C)n1nnnc1C(c1ccccc1)N1CCc2ccccc2C1 (stereo not given) | 79% (inactive)
COc1ccccc1CNC(=O)CCC1N=C2c3ccccc3N=C(SCc3cccc(Cl)c3)N2C1=O (stereo not given) | 49% (inactive)
CCc1ccc(CNC(=O)C2CCN(C(=O)c3ccc(-n4c(C)cc5ccccc54)s3)CC2)cc1 | 70% (inactive)
Cc1oc2ncn(C)c(=O)c2c1C(=O)Nc1ccccn1 | 102% (inactive)
CCc1cccc(C)c1NC(=O)Cn1cc2c(n1)CCCCC2 | 90% (inactive)
CCc1ccc2oc(C(=O)Nc3c(C)n(C)n(-c4ccccc4)c3=O)cc(=O)c2c1 | 97% (inactive)
CSc1ccc(CCNC(=O)CCn2c(=O)c3cccn3c3cccnc32)cc1 | 90% (inactive)

SMILES | survival
COc1ccc(C(=O)NCc2ccc3c(c2)CCN3C(=O)c2ccncc2)cc1 | 88% (inactive)
N#Cc1cccc(NC(=O)C2CCN(c3ncccn3)CC2)c1 | 66% (inactive)
Cc1ccc(CNC(=O)C(=O)NCC(c2ccco2)S(=O)(=O)c2cccs2)cc1 (stereo not given) | 101% (inactive)
Cc1ccc(NC2OC(=O)c3ccccc32)cc1 (stereo not given) | 31% (active)
CCOC(=O)c1cnc(SC)nc1Nc1ccccc1 | 84% (inactive)
COc1cc2ccccc2cc1C(=O)Nc1ccc2oc(-c3cccc(C)c3)nc2c1 | 25% (active)
Cc1ccc(NC(=O)CCN2C(=O)c3ccccc3Sc3ncccc32)c(Cl)c1 | 74% (inactive)
CCn1nnc2cc(C(=O)Nc3cccc(C)c3C)ccc21 | 72% (inactive)
Cc1ccc(C(=O)Nc2c(C)nc3ccccn3c2=O)cc1C | 69% (inactive)
CC(C)NC(=O)CSc1nnc(Cc2ccccc2)n1C | 83% (inactive)
Cc1ccc(NC(=O)CSc2nc3ccccc3nc2N2CCOCC2)cc1 | 54% (inactive)
CC(C)CCNC(=O)c1ccc2c(c1)nc1n2CCCCC1 | 86% (inactive)
CCOc1ccc(C(=O)Nc2c(C(=O)c3ccccc3)oc3ccccc23)cc1 | 72% (inactive)
Cc1ccc(-n2ncc3c(N4CCN(C)CC4)ncnc32)cc1Cl | 96% (inactive)
COc1cccc(CNC(=O)C2CCC(CNS(=O)(=O)c3ccc(Br)s3)CC2)c1 (stereo not given) | 71% (inactive)
CCc1ccc(-c2nn(CC(=O)NC3CCCCC3)c3c2cnc2ccc(F)cc23)cc1 | 72% (inactive)
CCc1ccc(-n2c(=O)c3cccnc3n2CC(=O)NCc2ccc(F)cc2)cc1 | 94% (inactive)
COc1ccc(C(C)C)cc1S(=O)(=O)NCCc1c(C)[nH]c2ccc(C)cc12 | 84% (inactive)
O=C1Nc2ccccc2C1=Nc1ccc(Br)cc1 | 74% (inactive)
O=S(=O)(Nc1cccc(C(F)(F)F)c1)c1ccc(NS(=O)(=O)c2ccc3c(c2)OCCO3)cc1 | 6% (active)
O=C(CSc1nnc2c(n1)[nH]c1ccccc12)Nc1ccccc1 | 89% (inactive)
CCCCNc1ccc(-c2nc(-c3ccccn3)no2)cc1[N+](=O)[O-] | 46% (active)
